The list is not random: actives were taken first. Their share in the collection is about 2.3%.
697 NFkB inh = lowers PMA/ionomycin-induced NF-kB signal in 697 B cells. 697 B-cell NF-kB luciferase reporter, 16 h. inhibition, % at 4 µM. hit rate 0.33% among 330,000. AID 435022; in the data active means inhibition above about 35%
TRPM1 prom inh = reduces MITF-dependent TRPM1 promoter luciferase signal | SK-MEL-5 TRPM1 promoter luciferase, 24 h | inhibition, % at 12.5 µM | hit rate 0.83% among 330,000 | AID 488899;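 active means mean inhibition across replicates of 60% or more, whatever share of single replicates reaches that level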
Shn3 3UTR inh = Schnurri-3 reporter inhibition in Clone20 osteoblasts. inhibition, % at 12.5 µM. hit rate 0.52% among 360,000. Clone20 osteoblast Shn3 3'UTR firefly luciferase, 24 h;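 active means mean inhibition of at least 75% with every replicate also reaching 75%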
Jurkat NFkB inh = inhibitors of the PMA/ionomycin-induced NF-kB reporter in Jurkat cells. inhibition, % at 4 µM. PMA/ionomycin-induced NF-kB luciferase reporter, luminescence. hit rate 0.53% among 330,000; in the data active means inhibition above about 50%
EBV LMP1 NFkB = inhibitors of Epstein-Barr LMP1-induced NF-kappaB reporter; hit rate 0.69% among 350,000; inhibition, % at 12.5 µM; LMP1-induced NF-kappaB luciferase reporter cells, luminescence; in the data active means inhibition above about 41%
Gli-Sufu antag = blocks Gli-Sufu signaling in a luciferase reporter. hit rate 0.74% among 340,000. Sufu-KO-LIGHT fibroblasts, Gli luciferase reporter luminescence. inhibition, % at 5 µM;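 active means inhibition above about 55%, limit read from the data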
Hits are given with their value; - = inactive; ? = inconclusive; . = no result given.

SMILES	697 NFkB inh	TRPM1 prom inh	Shn3 3UTR inh	Jurkat NFkB inh	EBV LMP1 NFkB	Gli-Sufu antag
Cc1cc(C(=O)Nc2ccc(Cl)cc2)c(C)n1-c1ccccc1	-	.	.	-	.	69
CCOC(=O)c1c(SCCN2CCCC2)n(-c2ccccc2)c(=S)n(-c2ccccc2)c1=O	.	95.7	?	.	-	-
Cc1nc(Nc2ccc(C(=O)O)cc2)nc(Nc2ccc(C(=O)O)cc2)c1[N+](=O)[O-]	-	-	-	-	-	-
O=C(CSc1ncnc2c1oc1ccccc12)OCc1ccccc1	-	-	-	-	-	-
CCC(C)Nc1nc(-c2ccccn2)nc2ccccc12 (configuration not stated)	-	-	?	-	48.1	-
O=C1N=C(N2CCN(c3cccc4ccccc34)CC2)S/C1=C/c1cccs1	-	-	-	-	77.5	-
CC12CC3CC(C)(C1)CC(C(=O)N1CCN(C(=O)C4CCCO4)CC1)(C3)C2 (configuration not stated)	-	-	-	-	-	-
O=C(COC(=O)c1ccco1)NC1CCCCC1	-	-	-	-	-	-
CCN(CC)c1ccc2c(c1)oc(=O)c1c(Cl)cc(=O)oc12	-	80	96	-	-	-
CN(C(=O)/C=C/c1ccc([N+](=O)[O-])s1)c1ccccc1	-	69	-	-	-	-
CCCNC(=O)N1CCN(S(=O)(=O)c2ccc(C)c(C)c2)CC1	-	-	-	-	46.8	-
Cc1cc(C(=O)N/N=C/c2ccc([N+](=O)[O-])o2)c(C)o1	-	82.9	-	-	-	-
Cc1onc(-c2ccccc2)c1C(=O)N/N=C/c1ccco1	-	-	-	-	-	-
COc1cc(OC)cc(-c2cc3cc4c(cc3cn2)OCO4)c1	-	-	-	-	-	-
O=C1CCN(CCCN2CCC(=O)N(Cc3ccccc3)C2=S)C(=S)N1Cc1ccccc1	.	.	-	.	-	.
Cc1cccc(-c2nc3ccccc3c(=O)n2NC(=O)c2cccnc2Cl)c1	-	-	-	-	-	-
CC1=NNC(=O)/C1=C\c1cn(-c2ccccc2)nc1-c1ccc(F)cc1	.	92.0	-	.	-	-
CC1CCN(S(=O)(=O)c2cc(Br)cc(C(=O)NC3=NCCS3)c2)CC1	-	-	-	-	-	-
N=c1c(-c2nc3ccccc3[nH]2)cc(C(=O)c2cccs2)nn1-c1ccccc1	-	-	-	-	42.3	-
CC(=O)[C@H]1CC[C@H]2[C@@H]3C[C@H](C)C4=CC(=O)CC[C@]4(C)[C@H]3[C@@H](O)C[C@]12C	-	-	-	-	57	-
COc1ccc(/C=N/NS(=O)(=O)c2ccc(C)cc2)cc1OC(=O)c1ccccc1	-	-	-	-	-	-
COCCn1c(SCC(=O)Nc2ccc3c(c2)OCCO3)nc2ccccc2c1=O	.	.	-	.	-	.
C[C@H]1CCC[C@]2(C)C[C@H]3OC(=O)C(CN4CCCCCC4)[C@H]3C=C12 (some centres not stated)	-	78	-	-	-	-
Cn1cc([N+](=O)[O-])c(C(=O)Nc2cc(Oc3ccccc3)cc([N+](=O)[O-])c2)n1	.	82.3	95.6	.	-	-
O=C1C=CC2(O[C@H](c3ccccc3)[C@@H](c3ccccc3)O2)[C@H](Sc2ccccc2O)C1	.	94.2	95.6	.	82.2	-
SMILES	697 NFkB inh	TRPM1 prom inh	Shn3 3UTR inh	Jurkat NFkB inh	EBV LMP1 NFkB	Gli-Sufu antag
COc1cccc(N/C(N)=N/c2nc(C(F)(F)F)cc(C(F)(F)F)n2)c1	-	-	-	-	-	-
N#C/C(=C/c1ccc(N2CCCCC2)o1)c1cccc(F)c1	-	-	-	-	-	-
Cc1ccc(C)c(NC(=O)CN(C)C(=O)C2CCN(S(=O)(=O)c3ccc4c(c3)OCCO4)CC2)c1	-	-	-	-	-	-
CC1=C(SCc2ccccc2)C(=O)c2ccccc2C1=O	.	70.2	-	.	-	-
CCSc1ccccc1C(=O)Nc1ccc(S(=O)(=O)NC(C)=O)cc1	-	-	-	-	-	-
Cc1nc(SCC(=O)Nc2ccc(CN3CCCC3)cc2)c2c(C)c(C)sc2n1	-	77	-	-	-	-
CCc1ccc(-c2cc(C(F)(F)F)n3nc(C(=O)Nc4cnn(Cc5ccc(C)cc5)c4)cc3n2)s1	-	-	90.6	-	-	-
Cc1cc(C([O-])=C(C(=S)Nc2ccc(F)cc2)[n+]2ccccc2)c(C)n1-c1ccc(F)cc1	.	-	-	.	-	-
O=C(CSc1nnc(-c2c[nH]c3ccccc23)o1)N1c2ccccc2CCc2ccccc21	-	-	-	-	-	-
N#CC(=NCc1cccnc1)C1=C(O)c2ccccc2C1=O	-	-	-	-	-	-
CC(C)(C)n1nnnc1C(c1ccc(C(F)(F)F)cc1)N(Cc1ccc(F)cc1)Cc1ccco1 (configuration not stated)	-	-	89.1	-	-	-
COc1cc(NC(=O)c2ccc3c(=O)n(Cc4ccco4)c(=S)[nH]c3c2)cc(OC)c1OC	-	-	.	-	-	-
Cn1c(=O)c2c(nc(NCc3ccco3)n2C)n(C)c1=O	-	-	-	-	-	-
O=[N+]([O-])c1cc(/C=N\O)ccc1Oc1ccc(F)cc1	-	-	-	-	64.6	-
O=C(NCc1ccc2c(c1)OCO2)c1nc(S(=O)(=O)Cc2ccccc2F)ncc1Cl	-	91	95	-	-	-
C#CCOCCOCCOCCNc1nc(N2CCN(C(=O)CCCCCCCCCCNC(=O)[C@H]([C@@H](C)CC)n3cc(CCCCCN)nn3)CC2)nc(N2CCN(C(=O)CCCCCCCCCCNC(=O)[C@H]([C@@H](C)CC)n3cc(CCCCN=C(N)N)nn3)CC2)n1	-	98.7	-	-	-	.
CC(C)(O)C#Cc1ccc([C@@H]2C[C@H]3CN(c4ccccc4)C(=O)[C@]34CCCN24)s1	-	-	95	-	54	-
CCC(CC)C(=O)OCC(=O)C1(O)CCC2C3CCC4=CC(=O)CCC4(C)C3C(O)CC21C (configuration not stated)	.	-	-	.	-	-
COc1cc(C=c2c3ccccc3n3c2cc(-c2ccccc2)[n+]3C)cc(OC)c1OC	.	64.6	-	.	-	-
CC1CCCC(NC(=O)NC(=O)CCl)C1C (configuration not stated)	-	71	-	-	-	-
CCOc1cc(/C=N/O)ccc1OCc1ccc(F)cc1	-	-	-	-	-	-
CC(C)(C)[C@@H]1COC(=O)[C@@H](NC(=O)OCC2c3ccccc3-c3ccccc32)C/C=C\C[C@@H](CC(=O)NCCO)C(=O)N1	-	-	85.8	-	-	-
CCOc1ccc(/C=N/Nc2ccccn2)cc1OC	-	-	-	-	-	-
COc1ccc(-c2csc3nc(C)nc(N4CCCCC4)c23)cc1OC	-	-	-	-	-	-
O=C(c1sc2cc([N+](=O)[O-])ccc2c1Cl)N1CCOCC1	-	-	-	-	60.8	-
O=C1N(c2ccccc2)C[C@@H]2C[C@@H](c3cccs3)N3CCC[C@@]123	-	-	-	-	-	-
Cc1cccc(Oc2cc(NC(=O)c3ccccc3)cc([N+](=O)[O-])c2)c1	-	-	87.4	-	-	-
C[C@@H]1[C@@H](Sc2ccccc2)CC(=O)O[C@@H]1c1ccc(-c2ccccc2)cc1	-	-	-	-	-	-
